Assay results as given in the supplement of paper PMC10849652.
Targets with a hit are over-represented here; the source holds about 8,800 in all. About 0.5% of all pairs of compound and target were hits.

Columns and labels:
Assay in all cases: log2 fold change, soluble protein after heating vs DMSO (PISA); higher = thermal stabilisation; K562 lysate, 10 uM; active = over 0.2 and 3.5 SD of the protein, either way, in both replicates (recomputed)
erlotinib = compound: C#Cc1cccc(Nc2ncnc3cc(OCCOC)c(OCCOC)cc23)c1 [erlotinib]
Procedure, shortened: (§1)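 To prepare the extract, K562 pellets were dounce-homogenised in PBS pH 7.4 with 1 mM MgCl2, giving crude material at 1 mg/mL protein. This was treated with 10 μM compound for 30 min, then heated in aliquots for 3 min over 48°C-58°C before pooling and addition of NP-40 to 0.5% at 4°C. Centrifugation at 21,000xg for 90 min left soluble protein in the supernatant, which TMTpro 16plex LC-MS/MS quantified with equalised channel sums. Results are log-two fold changes in thermal stability compared with solvent controls, from duplicates.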

[1] = compound: C/C(=N\NC(=O)C1=CC(=CC=C1)S(=O)(=O)N2CCOCC2)/C3=C(C=CC(=C3)Cl)O
Procedure, shortened: as §1

[2] = compound: C1=CC(=CC=C1C2=NC3=C(N2)C=C(C=C3)C(=O)N)OC4=CC=C(C=C4)Cl
Procedure, shortened: as §1

[3] = compound: C1=CC2=C(C=CC(=C2)/C=C\3/C(=O)NC(=NCC4=CC=CS4)S3)N=C1
Procedure, shortened: as §1

[4] = compound: C1=CC2=NC=CN=C2C=C1/C=C/3\C(=O)NC(=O)S3
Procedure, shortened: as §1

[5] = compound: C1=CC=C(C=C1)C2=NC(=C(N2)C3=CC=NC=C3)C4=CC(=C(C=C4)Cl)O
Procedure, shortened: as §1

[6] = compound: C1=CC=C2C(=C1)C3=NNC4=CC=CC(=C43)C2=O
Procedure, shortened: as §1

[7] = compound: C1CCN(C1)C(=O)NC2=CC=CC(=C2)NC3=NC=C(C(=N3)NCCC4=CN=CN4)Br
Procedure, shortened: as §1

[8] = compound: C1CN(CCC1(CC2=CC=C(C=C2)Cl)N)C3=NC=NC4=C3C=CN4
Procedure, shortened: as §1

IRAK-1-4 Inhibitor I = compound: C1COCCN1CCN2C3=CC=CC=C3N=C2NC(=O)C4=CC(=CC=C4)[N+](=O)[O-] [IRAK-1-4 Inhibitor I]
Procedure, shortened: as §1

ibrutinib = compound: C=CC(=O)N1CCC[C@@H](n2nc(-c3ccc(Oc4ccccc4)cc3)c3c(N)ncnc32)C1 [ibrutinib]
Procedure, shortened: as §1

[9] = compound: CC(=O)c1cnc2ccc(-c3cc(Cl)c(O)c(Cl)c3)nc2c1N[C@H]1CC[C@H](CN(C)C)CC1
Procedure, shortened: as §1

ralimetinib = compound: CC(C)(C)Cn1c(N)nc2ccc(-c3[nH]c(C(C)(C)C)nc3-c3ccc(F)cc3)nc21 [ralimetinib]
Procedure, shortened: as §1

[10] = compound: CC(C)(O)CC(=O)NCCn1ccc2ncnc(Nc3ccc(Oc4cccc(C(F)(F)F)c4)c(Cl)c3)c21
Procedure, shortened: as §1

[11] = compound: CC(C)C1=C2N=C(C=C(N2N=C1)NCC3=CC=CC=C3)NCCCCCCN
Procedure, shortened: as §1

[12] = compound: CC1=C(C(CC(=O)N1)C2=CC=C(C=C2)C(F)(F)F)C(=O)NC3=C(C=C4C(=C3)C=NN4)F
Procedure, shortened: as §1

[13] = compound: CC1=C(C2=C(C=C1)C(=O)C3=CC=CC=C3N2CCCN)C
Procedure, shortened: as §1

[14] = compound: CC1=C(C=C(C=C1)NC(=O)C2=CC(=CC=C2)C(C)(C)C#N)NC3=CC4=C(C=C3)N=CN(C4=O)C
Procedure, shortened: as §1

[15] = compound: CC1=C(C=C(C=C1)NC(=O)C2=CC(=CC=C2)N(C)C)NC(=O)C3=CC=C(C=C3)O
Procedure, shortened: as §1

[16] = compound: CC1=CC=C(C=C1)SC2=C3C=C(SC3=CN=C2)C(=O)N
Procedure, shortened: as §1

Measured: log2 fold change

MRPS31 (UniProt Q92665)
inactive: erlotinib -0.015 | [1] -0.042 | [2] 0.056 | [3] 0.042 | [4] -0.021 | [5] -0.028 | [6] -0.048 | [7] -0.022 | [8] 0.02 | IRAK-1-4 Inhibitor I 0.005 | ibrutinib -0.01 | [9] -0.039 | ralimetinib -0.006 | [10] -0.006 | [11] 0 | [12] -0.01 | [13] -0.071 | [14] -0.006 | [15] -0.022 | [16] -0.006

MTA2 (UniProt O94776)
inactive: erlotinib -0.025 | [1] -0.017 | [2] 0.019 | [3] 0.013 | [4] -0.012 | [5] -0.015 | [6] -0.023 | [7] -0.007 | [8] 0.021 | IRAK-1-4 Inhibitor I -0.005 | ibrutinib -0.014 | [9] -0.023 | ralimetinib 0.03 | [10] 0.021 | [11] 0.032 | [12] 0.011 | [13] 0.018 | [14] -0.008 | [15] 0.043 | [16] -0.009

OPA1 isoform 2 (UniProt O60313)
UniProt O60313, sequence (O60313 whole entry, looked up): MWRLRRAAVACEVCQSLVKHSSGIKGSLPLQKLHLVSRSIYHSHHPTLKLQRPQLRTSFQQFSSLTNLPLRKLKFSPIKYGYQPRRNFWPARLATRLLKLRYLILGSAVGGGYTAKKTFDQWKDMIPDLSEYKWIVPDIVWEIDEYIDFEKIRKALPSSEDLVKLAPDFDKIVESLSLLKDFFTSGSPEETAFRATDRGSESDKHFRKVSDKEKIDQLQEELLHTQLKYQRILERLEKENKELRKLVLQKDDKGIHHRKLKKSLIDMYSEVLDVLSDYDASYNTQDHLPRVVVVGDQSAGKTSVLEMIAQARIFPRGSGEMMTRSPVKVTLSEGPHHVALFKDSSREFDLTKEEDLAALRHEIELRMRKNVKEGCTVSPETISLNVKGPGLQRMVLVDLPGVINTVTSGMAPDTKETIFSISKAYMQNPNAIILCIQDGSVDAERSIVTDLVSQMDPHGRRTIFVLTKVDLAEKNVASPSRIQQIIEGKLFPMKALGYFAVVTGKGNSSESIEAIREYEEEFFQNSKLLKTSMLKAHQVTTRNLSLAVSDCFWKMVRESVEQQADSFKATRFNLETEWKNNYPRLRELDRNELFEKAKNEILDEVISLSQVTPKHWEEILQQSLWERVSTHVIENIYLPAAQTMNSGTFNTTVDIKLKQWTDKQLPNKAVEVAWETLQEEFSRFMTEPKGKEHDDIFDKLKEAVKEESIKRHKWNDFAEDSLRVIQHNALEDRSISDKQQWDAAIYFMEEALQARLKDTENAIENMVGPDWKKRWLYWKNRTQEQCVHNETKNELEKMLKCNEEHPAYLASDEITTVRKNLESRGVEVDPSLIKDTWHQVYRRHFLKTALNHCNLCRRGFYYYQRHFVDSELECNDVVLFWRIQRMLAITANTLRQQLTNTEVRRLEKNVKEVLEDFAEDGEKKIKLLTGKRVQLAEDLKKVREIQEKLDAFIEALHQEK
inactive: erlotinib 0.003 | [1] 0.03 | [2] -0.078 | [3] 0.024 | [4] 0.01 | [5] -0.022 | [6] -0.026 | [7] -0.015 | [8] 0.021 | IRAK-1-4 Inhibitor I 0.003 | ibrutinib -0.001 | [9] 0.006 | ralimetinib -0.004 | [10] -0.036 | [11] -0.035 | [12] 0.031 | [13] 0.026 | [14] 0.024 | [15] 0.046 | [16] 0.02

NOSIP (UniProt Q9Y314)
inactive: erlotinib 0.012 | [1] -0.001 | [2] 0.023 | [3] 0.022 | [4] 0.011 | [5] 0.025 | [6] -0.019 | [7] 0.003 | [8] 0.022 | IRAK-1-4 Inhibitor I 0.01 | ibrutinib 0.028 | [9] 0.037 | ralimetinib 0 | [10] 0.009 | [11] -0.014 | [12] -0.009 | [13] 0 | [14] 0.047 | [15] 0.027 | [16] -0.009

NFATC2 (UniProt Q13469)
UniProt Q13469, sequence (Q13469 whole entry, looked up): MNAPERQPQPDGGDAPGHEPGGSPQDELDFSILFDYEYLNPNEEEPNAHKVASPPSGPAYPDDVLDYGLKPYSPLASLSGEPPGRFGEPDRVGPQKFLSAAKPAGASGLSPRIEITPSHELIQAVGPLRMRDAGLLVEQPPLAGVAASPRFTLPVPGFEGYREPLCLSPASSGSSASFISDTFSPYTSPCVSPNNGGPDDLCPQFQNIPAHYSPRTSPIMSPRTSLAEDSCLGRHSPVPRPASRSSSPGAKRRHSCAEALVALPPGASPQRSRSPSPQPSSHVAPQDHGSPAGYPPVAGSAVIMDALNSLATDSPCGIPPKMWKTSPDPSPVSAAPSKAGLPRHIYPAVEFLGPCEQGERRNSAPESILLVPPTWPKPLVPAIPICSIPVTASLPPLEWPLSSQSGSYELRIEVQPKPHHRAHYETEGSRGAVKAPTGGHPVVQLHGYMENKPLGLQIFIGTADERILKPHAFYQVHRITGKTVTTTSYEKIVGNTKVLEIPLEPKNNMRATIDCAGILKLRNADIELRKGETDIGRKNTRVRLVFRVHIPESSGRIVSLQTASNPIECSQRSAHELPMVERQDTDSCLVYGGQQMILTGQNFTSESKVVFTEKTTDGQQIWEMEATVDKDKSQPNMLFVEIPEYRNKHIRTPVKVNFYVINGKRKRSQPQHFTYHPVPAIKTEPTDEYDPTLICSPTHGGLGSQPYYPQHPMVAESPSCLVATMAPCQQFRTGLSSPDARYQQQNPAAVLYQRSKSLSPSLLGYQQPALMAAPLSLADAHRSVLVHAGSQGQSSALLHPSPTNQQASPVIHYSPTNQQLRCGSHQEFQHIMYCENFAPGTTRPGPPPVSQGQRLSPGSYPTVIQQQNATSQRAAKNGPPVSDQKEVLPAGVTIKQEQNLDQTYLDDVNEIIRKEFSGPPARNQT
inactive: erlotinib 0.002 | [1] 0.067 | [2] 0.014 | [3] 0.032 | [4] -0.016 | [5] 0.002 | [6] -0.144 | [7] -0.018 | [8] -0.049 | IRAK-1-4 Inhibitor I 0.033 | ibrutinib 0.012 | [9] 0.039 | ralimetinib -0.022 | [10] -0.061 | [11] 0.026 | [12] 0.004 | [13] -0.018 | [14] -0.026 | [15] 0.033 | [16] -0.031

NOA1 (UniProt Q8NC60)
inactive: erlotinib 0.001 | [1] 0.003 | [2] -0.007 | [3] -0.051 | [4] -0.024 | [5] 0.033 | [6] -0.088 | [7] 0.07 | [8] -0.046 | IRAK-1-4 Inhibitor I -0.032 | ibrutinib -0.024 | [9] -0.025 | ralimetinib 0.002 | [10] 0.034 | [11] 0.005 | [12] -0.064 | [13] -0.02 | [14] 0.002 | [15] -0.001 | [16] 0.02

NFAT5 isoform 5 (UniProt O94916)
UniProt O94916, sequence (O94916 whole entry, looked up): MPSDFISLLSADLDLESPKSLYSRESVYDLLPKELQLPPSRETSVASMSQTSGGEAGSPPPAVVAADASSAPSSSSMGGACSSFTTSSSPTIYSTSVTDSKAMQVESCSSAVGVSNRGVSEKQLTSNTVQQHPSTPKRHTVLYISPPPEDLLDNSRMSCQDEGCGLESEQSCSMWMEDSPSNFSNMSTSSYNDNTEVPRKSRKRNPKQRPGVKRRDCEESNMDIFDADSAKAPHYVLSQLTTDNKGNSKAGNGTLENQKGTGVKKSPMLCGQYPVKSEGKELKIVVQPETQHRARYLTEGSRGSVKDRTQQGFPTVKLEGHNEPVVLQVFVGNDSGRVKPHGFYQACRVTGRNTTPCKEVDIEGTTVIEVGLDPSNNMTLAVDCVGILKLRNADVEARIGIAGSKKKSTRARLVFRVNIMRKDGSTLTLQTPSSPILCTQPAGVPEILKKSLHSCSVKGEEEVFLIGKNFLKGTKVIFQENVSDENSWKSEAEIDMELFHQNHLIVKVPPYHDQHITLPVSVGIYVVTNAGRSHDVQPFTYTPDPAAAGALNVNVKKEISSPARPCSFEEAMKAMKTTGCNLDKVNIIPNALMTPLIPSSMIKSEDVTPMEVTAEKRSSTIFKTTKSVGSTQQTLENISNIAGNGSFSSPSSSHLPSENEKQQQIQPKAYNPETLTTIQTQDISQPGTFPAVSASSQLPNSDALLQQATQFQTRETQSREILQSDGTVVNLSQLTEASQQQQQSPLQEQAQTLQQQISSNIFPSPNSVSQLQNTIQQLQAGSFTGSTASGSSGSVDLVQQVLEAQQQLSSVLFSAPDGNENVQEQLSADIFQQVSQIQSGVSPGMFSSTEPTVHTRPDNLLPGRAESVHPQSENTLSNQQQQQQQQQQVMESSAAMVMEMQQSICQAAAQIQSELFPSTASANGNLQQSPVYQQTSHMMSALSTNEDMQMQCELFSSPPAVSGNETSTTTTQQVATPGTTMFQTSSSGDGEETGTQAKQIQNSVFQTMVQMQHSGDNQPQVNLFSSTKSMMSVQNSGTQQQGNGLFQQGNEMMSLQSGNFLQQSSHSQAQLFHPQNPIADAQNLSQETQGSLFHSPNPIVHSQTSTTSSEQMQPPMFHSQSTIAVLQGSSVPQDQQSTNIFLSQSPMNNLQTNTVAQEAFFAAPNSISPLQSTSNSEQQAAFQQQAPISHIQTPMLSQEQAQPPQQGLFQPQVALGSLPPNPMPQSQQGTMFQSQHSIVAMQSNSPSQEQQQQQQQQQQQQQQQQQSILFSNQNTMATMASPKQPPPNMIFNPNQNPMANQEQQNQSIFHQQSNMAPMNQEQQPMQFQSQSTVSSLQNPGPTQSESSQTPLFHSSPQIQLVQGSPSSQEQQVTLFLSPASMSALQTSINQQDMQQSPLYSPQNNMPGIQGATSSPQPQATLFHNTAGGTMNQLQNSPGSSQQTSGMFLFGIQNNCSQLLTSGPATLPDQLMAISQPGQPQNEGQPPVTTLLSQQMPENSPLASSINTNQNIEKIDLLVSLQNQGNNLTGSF
inactive: erlotinib -0.06 | [1] -0.012 | [2] 0.016 | [3] -0.036 | [4] 0.049 | [5] -0.008 | [6] -0.012 | [7] -0.006 | [8] 0.02 | IRAK-1-4 Inhibitor I 0.047 | ibrutinib -0.027 | [9] -0.029 | ralimetinib -0.017 | [10] 0.129 | [11] 0.003 | [12] 0.112 | [13] -0.008 | [14] -0.081 | [15] -0.004 | [16] 0.032

MTHFD1L (UniProt B7ZM99)
inactive: erlotinib 0.026 | [1] -0.001 | [2] 0 | [3] -0.007 | [4] 0.033 | [5] -0.006 | [6] -0.057 | [7] -0.004 | [8] 0.002 | IRAK-1-4 Inhibitor I -0.013 | ibrutinib -0.034 | [9] -0.014 | ralimetinib 0.004 | [10] 0.011 | [11] -0.007 | [12] -0.005 | [13] -0.006 | [14] 0.033 | [15] 0.02 | [16] -0.023

NARF (UniProt Q9UHQ1)
inactive: erlotinib 0.005 | [1] 0.006 | [2] 0.042 | [3] 0.007 | [4] -0.005 | [5] 0.004 | [6] 0.004 | [7] -0.009 | [8] -0.021 | IRAK-1-4 Inhibitor I -0.009 | ibrutinib 0.004 | [9] 0.044 | ralimetinib -0.007 | [10] -0.013 | [11] -0.013 | [12] -0.007 | [13] -0.011 | [14] -0.013 | [15] -0.008 | [16] -0.113

NNMT (UniProt P40261)
inactive: erlotinib -0.015 | [1] 0.003 | [2] 0.045 | [3] -0.001 | [4] -0.003 | [5] 0.032 | [6] -0.019 | [7] -0.002 | [8] -0.006 | IRAK-1-4 Inhibitor I -0.024 | ibrutinib -0.026 | [9] -0.037 | ralimetinib 0.011 | [10] -0.019 | [11] -0.05 | [12] -0.053 | [13] 0.026 | [14] 0.06 | [15] 0.016 | [16] -0.034

NCAPG2 (UniProt Q86XI2)
inactive: erlotinib 0.023 | [1] -0.026 | [2] -0.019 | [3] 0.001 | [4] 0.006 | [5] -0.004 | [6] -0.026 | [7] 0.023 | [8] -0.016 | IRAK-1-4 Inhibitor I 0.004 | ibrutinib 0.012 | [9] -0.029 | ralimetinib 0.018 | [10] 0.006 | [11] -0.009 | [12] 0.015 | [13] 0.05 | [14] -0.017 | [15] 0.001 | [16] -0.002

PARG (UniProt Q86W56)
UniProt Q86W56, sequence (Q86W56 whole entry, looked up): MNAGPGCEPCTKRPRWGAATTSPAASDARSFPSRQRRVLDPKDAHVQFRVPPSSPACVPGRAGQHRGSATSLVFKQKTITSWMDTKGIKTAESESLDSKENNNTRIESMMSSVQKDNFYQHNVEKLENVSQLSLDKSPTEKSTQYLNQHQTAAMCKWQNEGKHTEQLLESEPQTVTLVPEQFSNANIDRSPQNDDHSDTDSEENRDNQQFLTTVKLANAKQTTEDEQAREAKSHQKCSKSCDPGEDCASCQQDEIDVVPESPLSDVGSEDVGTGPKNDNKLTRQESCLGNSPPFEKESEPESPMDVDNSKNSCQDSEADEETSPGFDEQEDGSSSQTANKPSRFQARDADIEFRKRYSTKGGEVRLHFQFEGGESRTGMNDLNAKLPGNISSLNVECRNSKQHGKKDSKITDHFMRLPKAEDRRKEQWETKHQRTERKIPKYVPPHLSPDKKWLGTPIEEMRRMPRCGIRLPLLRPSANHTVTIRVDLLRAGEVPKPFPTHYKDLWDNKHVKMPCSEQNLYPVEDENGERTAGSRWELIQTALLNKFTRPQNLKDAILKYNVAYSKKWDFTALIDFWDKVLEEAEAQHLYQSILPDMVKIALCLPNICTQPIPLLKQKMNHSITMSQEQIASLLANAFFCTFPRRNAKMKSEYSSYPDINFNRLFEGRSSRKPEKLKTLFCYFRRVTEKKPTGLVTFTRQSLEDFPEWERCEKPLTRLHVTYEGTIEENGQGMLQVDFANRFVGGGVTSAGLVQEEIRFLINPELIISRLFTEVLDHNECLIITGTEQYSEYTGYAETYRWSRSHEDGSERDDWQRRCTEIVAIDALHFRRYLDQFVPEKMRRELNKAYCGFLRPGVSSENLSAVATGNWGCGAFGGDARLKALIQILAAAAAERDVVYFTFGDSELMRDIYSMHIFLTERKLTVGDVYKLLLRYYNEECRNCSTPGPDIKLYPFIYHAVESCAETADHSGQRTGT
inactive: erlotinib 0.009 | [1] -0.013 | [2] -0.062 | [3] 0.008 | [4] -0.011 | [5] 0.004 | [6] -0.013 | [7] 0.003 | [8] -0.011 | IRAK-1-4 Inhibitor I 0.048 | ibrutinib 0.013 | [9] 0.01 | ralimetinib 0.017 | [10] -0.011 | [11] -0.025 | [12] -0.017 | [13] -0.028 | [14] 0.021 | [15] 0.061 | [16] 0.005

NF1 (UniProt P21359)
inactive: erlotinib 0.072 | [1] -0.031 | [2] -0.02 | [3] -0.056 | [4] -0.008 | [5] -0.003 | [6] -0.089 | [7] 0.017 | [8] 0 | IRAK-1-4 Inhibitor I 0.023 | ibrutinib 0.018 | [9] 0.02 | ralimetinib 0.07 | [10] -0.03 | [11] -0.009 | [12] 0.004 | [13] -0.02 | [14] 0.041 | [15] 0.007 | [16] -0.032

NCAPH2 (UniProt Q6IBW4)
UniProt Q6IBW4, sequence (Q6IBW4 whole entry, looked up): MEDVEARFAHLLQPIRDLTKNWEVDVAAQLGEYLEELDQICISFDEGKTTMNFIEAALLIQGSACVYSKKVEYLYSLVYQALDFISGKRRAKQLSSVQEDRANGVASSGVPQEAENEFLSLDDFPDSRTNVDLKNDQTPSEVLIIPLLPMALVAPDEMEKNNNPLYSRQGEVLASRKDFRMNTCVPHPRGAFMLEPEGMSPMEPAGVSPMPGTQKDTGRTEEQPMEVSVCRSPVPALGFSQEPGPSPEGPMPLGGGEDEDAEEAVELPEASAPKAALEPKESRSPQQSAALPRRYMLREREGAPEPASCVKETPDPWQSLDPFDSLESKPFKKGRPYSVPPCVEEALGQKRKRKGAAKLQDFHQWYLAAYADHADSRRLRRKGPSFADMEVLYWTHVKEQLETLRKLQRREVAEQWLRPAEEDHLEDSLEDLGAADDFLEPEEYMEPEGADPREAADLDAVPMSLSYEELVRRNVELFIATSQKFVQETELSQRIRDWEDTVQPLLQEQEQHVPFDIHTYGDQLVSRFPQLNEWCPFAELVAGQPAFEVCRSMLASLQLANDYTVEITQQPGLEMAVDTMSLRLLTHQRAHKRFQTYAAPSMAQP
inactive: erlotinib -0.031 | [1] -0.085 | [2] 0.011 | [3] -0.012 | [4] 0.026 | [5] 0 | [6] -0.005 | [7] -0.038 | [8] 0.042 | IRAK-1-4 Inhibitor I 0.009 | ibrutinib -0.033 | [9] -0.01 | ralimetinib 0.066 | [10] -0.091 | [11] 0.028 | [12] -0.017 | [13] 0 | [14] 0.01 | [15] 0.055 | [16] 0.011

NUP205 (UniProt Q92621)
inactive: erlotinib 0.03 | [1] -0.022 | [2] -0.018 | [3] 0.049 | [4] -0.008 | [5] -0.013 | [6] -0.06 | [7] -0.009 | [8] 0.035 | IRAK-1-4 Inhibitor I 0.005 | ibrutinib 0.015 | [9] 0.026 | ralimetinib 0.026 | [10] -0.006 | [11] -0.036 | [12] 0.003 | [13] 0.022 | [14] 0.026 | [15] 0.017 | [16] 0.008

NAA30 (UniProt Q147X3)
inactive: erlotinib 0.015 | [1] -0.027 | [2] 0.061 | [3] 0.026 | [4] -0.007 | [5] -0.046 | [6] -0.038 | [7] -0.088 | [8] -0.031 | IRAK-1-4 Inhibitor I 0.085 | ibrutinib 0.013 | [9] -0.017 | ralimetinib 0.057 | [10] -0.037 | [11] -0.018 | [12] 0.084 | [13] -0.024 | [14] -0.045 | [15] 0.004 | [16] 0.046
